The structures appear in SMILES notation. Compounds without any hit were thinned out: in the full panel of roughly 83,000, 20% have a hit.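 Single-dose data. Exposure time 48 hours. Values below 10 considered active.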 A number with no mark means an inactive call. Activity calls are given as the source filed them.

Holding throughout (assay): NCI-60 one-dose screen, 48 h (100 = growth as untreated, 0 = no growth, -100 = all killed)
Holding throughout (conditions): 10 µM unless noted

The subject of assay [1] is HCT-15 colon.
The test system of assay [2] is HT29 colon.
The test system of assay [3] is SNB-75 CNS.
Assay [4] deals with SNB-19 CNS.
In assay [5] the test system is U251 CNS.
Assay [6] has as its system PC-3 prostate.
The subject of assay [7] is SK-MEL-5 melanoma.
Assay [8] concerns UACC-62 melanoma.
Assay [9] has as its system LOX IMVI melanoma.
Assay [10] has as its system SK-MEL-28 melanoma.
Assay [11] has as its system SK-MEL-2 melanoma.
Assay [12] deals with EKVX NSCLC.
For assay [13], the system named is SN12C renal.
The subject of assay [14] is UO-31 renal.
Assay [15] relates to TK-10 renal.
Assay [16] deals with ACHN renal.
For assay [17], the system named is CAKI-1 renal.
The test system of assay [18] is A498 renal.
Assay [19] deals with CCRF-CEM leukemia.
Assay [20] relates to MOLT-4 leukemia.

Turning to `CC(C)(C)n1cc(-c2ccnc(NCCNS(=O)(=O)c3cccc4ccccc34)c2)c(-c2cccc(F)c2)n1`, the growth is -37.2% (active) in [1]; -29.6% (active) in assay [2]; -17.6% (active) in [3]; 27.5% in assay [4]; -18.7% (active) in [5]; 4.9% (active) in assay [6]. The growth was -97.1% (active) in assay [7]; 8% (active) in assay [8]; -86.8% (active) in [9]; -2.58% (active) in assay [10]; -35.3% (active) in assay [11]; 8.04% (active) in assay [12]. For the same compound, the growth in assay [13] is -88.4% (active); in assay [14], -38.2% (active); in assay [15], -80% (active); in assay [16] it was -58.5% (active); in assay [17] it was -54.7% (active); in assay [18], -73.1% (active). The values for the growth in assay [19] and in [20] were 11% and -15.5% (active), respectively.
As to `CN1CCN(c2ccc(NC(=O)c3nc4ccc5[nH]ncc5c4c4c3CCCC4)cc2C(F)(F)F)CC1`, the growth in [1] is 2.8% (active); in [2] it was 20.5%; in assay [3], 84.7%; in assay [4] it was 81.6%; in assay [5] it was 78%; in assay [6], 65.4%. Moreover, the growth in assay [7] is 75.8%; in assay [8] it was 89%; in [9], -81.7% (active); in assay [10] it was 89.5%; in [11] it was 88.2%; in assay [12] it was 88.2%. Moreover, the growth in assay [13] is 32.6%; in assay [14], 64.3%; in assay [15], 109%; in [16] it was 15.2%; in assay [17] it was 19.4%; in assay [18] it was 82.4%. Also, the growth in [19] was 5.81% (active); in [20], 36.1%.
As to `CC(C)=CCC[C@](C)(O)[C@H]1CC[C@]2(C)[C@@H]1CC[C@@H]1[C@@]3(C)Cc4nccnc4C(C)(C)[C@@H]3CC[C@]12C`, the growth in [1] was 70.4%; in [2], 42%; in assay [3], 91.6%; in assay [4], 94%; in [5], 78.2%; in assay [6], 44.6%. Further, the growth was 65.8% in [7]; 66.9% in assay [8]; 83.7% in assay [9]; 95.6% in assay [10]; 82.7% in assay [11]; 70.6% in assay [12]. Moreover, the growth in assay [13] was 72.3%; in assay [14], 79.9%; in assay [15], 94.9%; in assay [16], 85%; in [17], 70.2%; in [18] it was 91.4%. For the same compound, the growth in assay [19] is 68.4%; in assay [20] it was 66.7%.
For `C=CC(=O)NCc1ccc(Nc2nccc(-c3ccc(N4CCCC4)c(C#N)c3)n2)cc1`, the growth was 19.7% in assay [1]; 7.08% (active) in assay [2]; 20.3% in [3]; 58.6% in assay [4]; 38.1% in assay [5]; 32.4% in assay [6]. For the same compound, the growth in [7] is 35.7%; in [8], 33.8%; in [9], 47.2%; in [10], 45.5%; in assay [11], 35.8%; in assay [12] it was 62.8%. The growth is 41.3% in assay [13]; 17.5% in assay [14]; 37.3% in assay [15]; 20.4% in assay [16]; -1.86% (active) in assay [17]; 54% in assay [18]. The growth is 49.1% in [19] and 20% in assay [20].
Take `CC(O)c1cnc(/C=C2\SC(=S)N(Cc3ccccc3)C2=O)s1` (stereo not given): the growth in assay [1] is 83.6%; in [2], -8.15% (active); in [3], 85.2%; in [4] it was 97.9%; in assay [5], 54.9%; in assay [6] it was 34%. Also, the growth was 88.8% in assay [7]; 90.3% in assay [8]; 41.2% in assay [9]; 89.3% in assay [10]; 69.1% in assay [11]; 98.1% in assay [12]. Also, the growth in assay [13] was 95.5%; in assay [14], 93.5%; in assay [15], -18.5% (active); in [16], 88.2%; in assay [17], 87.8%; in assay [18], 104%. For the same compound, the growth in assay [19] was 18.8%; in assay [20] it was 58.1%.
Turning to `N#Cc1c(NC(=O)c2ccccc2)sc2c1CCC(=O)C2`, the growth was -3.43% (active) in [1]; 14.1% in assay [2]; -6.39% (active) in assay [3]; 19.1% in [4]; 13.4% in [5]; 12% in [6]. Besides, the growth in assay [7] was -75.8% (active); in [8] it was 1.83% (active); in assay [9] it was 6.26% (active); in assay [10] it was 17.5%; in [11], 13.6%; in assay [12] it was 21.7%. Besides, the growth is 11.6% in assay [13]; -16.4% (active) in assay [14]; 39.5% in assay [15]; 5.88% (active) in [16]; -27.3% (active) in [17]; 78.3% in assay [18]. Moreover, the growth in assay [19] was 7.52% (active); in assay [20], 8.12% (active).
With `COC(=O)c1c2c(c(C)[n+]([O-])c1C)C(=O)C=C(NCc1ccc(Br)cc1)C2=O`, the growth was -63% (active) in assay [1]; -5.46% (active) in [2]; -98.6% (active) in assay [3]; -87.2% (active) in assay [4]; -41% (active) in assay [5]; -11.1% (active) in assay [6]. Moreover, the growth is -97.5% (active) in [7]; -59.5% (active) in assay [8]; -75.7% (active) in [9]; -39.6% (active) in [10]; -54% (active) in assay [11]; -85.3% (active) in assay [12]. Besides, the growth in assay [13] was -77.7% (active); in [14] it was -85.8% (active); in [15] it was 2.5% (active); in assay [16], -73.2% (active); in assay [17] it was -25.7% (active); in assay [18] it was -86.4% (active). Further, the growth in [19] was -12.6% (active); in assay [20], -21.7% (active).
Turning to `CCCCNC(=O)Oc1ccc(/C(=C(/CC)Cc2ccccc2)c2ccc(OCCN3CCCCCC3)cc2)cc1`, the growth in assay [1] is -29.9% (active); in assay [2], -21% (active); in [3], 61.2%; in assay [4] it was 45.2%; in assay [5] it was 25.7%; in assay [6], 39.8%. For the same compound, the growth in [7] is 13.1%; in [8] it was 24%; in assay [9] it was -93.6% (active); in assay [10], -6.15% (active); in assay [11], 84.9%; in assay [12], 59.2%. Further, the growth was 25.8% in assay [13]; 35.2% in assay [14]; 92.4% in assay [15]; 66.4% in assay [16]; 72.1% in assay [17]; 72% in assay [18]. The growth in [19] is 5.36% (active); in assay [20] it was 2.34% (active).

The record behind these values is PubChem BioAssay (NCI).
